Source: PubChem BioAssay (Tox21)
Values joined by “and” are separate entries in the source; they are usually repeats but may differ in a detail not shown here. Equal values may be shown once. Records with an inconclusive call do not appear. Entries that show only a call come without a potency. Active and inactive are the calls of the source. Calls follow the shape of the full dose curve.

assay: qHTS assay to identify small molecule agonists of the progesterone receptor (PR) signaling pathway - cell viability counter screen (AID 1346799); conditions: PR-UAS-bla HEK293T viability, CellTiter-Glo luminescence, 16 h; series mostly up to 92.4 µM; also: nearly all actives have a fitted effect of over 45% in size
Excerpt: National Center for Advancing Translational Sciences [NCATS]
NIH Chemical Genomics Center [NCGC]
U.S. Environmental Protection Agency [EPA]
National Institutes of Environmental Health Sciences [NIEHS]
National Toxicology Program [NTP]
U.S. Food and Drug Administration [FDA]
Progesterone receptor (PR), a nuclear hormone receptor, plays an important role in development, metabolic homeostasis and reproduction. It is activated by the steroid hormone progesterone. Endocrine disrupting chemicals (EDCs) and their interactions with steroid hormone receptors like PR causes disruption of normal endocrine function. To identify the compounds that stimulate PR signaling, a PR-UAS-bla GripTite cell line i.e. PR-UAS-bla HEK293T (Invitrogen, Carlsbad, CA, USA) containing a beta-lactamase reporter gene under the control of an UAS response element was used to screen Tox21 10K compound library. The cytotoxicity of the Tox21 compound library against the PR-bla cell line was tested in parallel by measuring the cell viability using CellTiter-Glo assay in the same wells.
Tox21 Assay Protocol Summary:
PR-UAS-bla HEK293T cells were dispensed at 3,000 cells/5 uL of assay medium containing 2% charcoal stripped FBS per well into black wall/clear-bottom 1536-well plates using a Multidrop Combi (ThermoFisher Scientific, Waltham, MA) dispenser. After the assay plates were incubated at a 37C and 5% CO2 for 6 hr, 23 nL of compounds dissolved in DMSO, positive controls or DMSO only was transferred to the assay plate by a Pintool station (Kalypsys, San Diego, CA). The plates were incubated at 37C and 5% CO2 for 16 hr. Then 1 uL of LiveBLAzer B/G FRET substrate was added using a Flying Reagent Dispenser (FRD, Aurora Discovery, San Diego, CA), the plates were incubated at room temperature for 2 hours, and fluorescence intensity was measured by an Envision plate reader (PerkinElmer, Shelton, CT). For cell viability readout that measures cytotoxicity, 4 uL/well of CellTiter-Glo reagent was added into the assay plates using a FRD. After 30 min incubation at room temperature, the luminescence intensity in the plates was measured using a ViewLux (PerkinElmer) plate reader.
Potency is read from the fitted curve at half-maximal effect.

| SMILES | Potency | activity change, negative = cytotoxicity |
| --- | --- | --- |
| C=CC(=O)OCCC#N | inactive | – |
| CC(=O)OC1CCCCC1 | inactive | – |
| CCCCCCCC/C=C\CCCCCCCC(=O)N(C)CC(=O)O | 68.6 µM (active) | – |
| CO[Si](CCC1CCC2OC2C1)(OC)OC (stereo not given) | inactive | – |
| CC(C)c1ccc(O)c(C(C)C)c1 | inactive | – |
| O=C1Nc2ccc(Cl)cc2[C@@](C#CC2CC2)(C(F)(F)F)O1 | inactive | – |
| CCCCCCCCCCCCCCCC | inactive | – |
| Cc1ccc(O)cn1 | inactive | – |
| CC1(C)COCN1 | inactive | – |
| Clc1nc2ccccc2s1 | inactive | – |
| CCCOc1sc(C(=O)N2CCC(c3cc(CN)ccc3F)CC2)c(C)c1Br | 19.9 µM (active) | – |
| CCN(CC)CCOc1ccc(C(O)(Cc2ccc(Cl)cc2)c2ccc(C)cc2)cc1 (stereo not given) | 23.7 µM (active) | – |
| Cc1cccc(N(C)C)c1 | inactive | – |
| c1ccc(Nc2cccc3ccccc23)cc1 | inactive | – |
| Oc1ccc(-c2ccc(O)cc2)cc1 | inactive | – |
| CCOC(=O)CN | inactive | – |
| CC1CCCCN1CCCOC(=O)c1ccc(OC2CCCCC2)cc1 (stereo not given) | inactive | – |
| Cc1c(C)n(Cc2ccccc2)c2ccc(C(=O)OCCN(C)C)cc12 | inactive | – |
| OCCC(O)CO (stereo not given) | inactive | – |
| Cc1occc1SSc1ccoc1C | inactive | – |

| SMILES | Potency | activity change, negative = cytotoxicity |
| --- | --- | --- |
| CCC(=O)CC(C)CC (stereo not given) | – | 1.66% [at 0.349 µM] (inactive) |
| O=C1OC(=O)c2cccc3cccc1c23 | inactive | – |
| CC1CCCCC1 | inactive | – |
| CCc1ccc(C)nc1 | inactive | – |
| NCCCCCCNCCCCCCN | inactive | – |
| CN(C)CCN1CCOCC1 | inactive | – |
| CO[Si](CCCNCCNCCN)(OC)OC | inactive | – |
| Cc1cc(C)c(C=O)c(C)c1 | inactive | – |
| CCc1c(C(=O)O)c(=O)cnn1-c1ccc(Cl)cc1 | inactive | – |
| C=CC/C=C/C/C=C/C/C=C/C | inactive | – |
| CC(O)C#CC(C)O (stereo not given) | inactive | – |
| Clc1cc(Cl)c(-c2c(Cl)c(Cl)cc(Cl)c2Cl)cc1Cl | inactive | – |
| CSc1ccc2c(c1)N(CCC1CCCCN1C)c1ccccc1S2 (stereo not given) | 27.2 µM (active) and 21.1 µM (active) | – |
| COC(=O)C1=C(C)NC(C)=C(C(=O)OCCCN2CCC(c3ccccc3)(c3ccccc3)CC2)C1c1cccc([N+](=O)[O-])c1 (stereo not given) | 13.3 µM (active) | – |
| O=C1C=CC(=O)N1c1ccccc1 | 61.1 µM (active) | – |
| Brc1ccccn1 | inactive | – |
| CCC1CCCCC1 | inactive | – |
| CC(C)=CCCC(C)CCOC(=O)C(C)C (stereo not given) | inactive | – |
| Clc1ccccc1CN1CCc2sccc2C1 | inactive | – |
| CC(=O)C=O | inactive | – |
